# Assay outcomes from PubChem.
# Sampled rows, rich in hits. Any-hit rate of the full collection: about 11%.
# NIH3T3 tox: cytotoxic compounds in NIH 3T3 cells. NIH 3T3 viability, CellTiter-Glo ATP luminescence, 48-72 h. Potency, µM (titrated, usually from 96.7 µM), for inactives: top-dose activity change, negative = cytotoxicity, hits mostly inhibitors. 4.3% of 94,000 active. AID 1345082; further: on the % scale 0 is the no-effect control and ±100 the full control effect; nearly all actives have a fitted effect of over 55% in size
#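 ATP-dependent luminescence (CellTiter-Glo) served as the viability signal for NIH 3T3 cells treated with compound for 48 or 72 hr at 37 °C.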
# HEK cytotox: HEK 293 cell cytotoxicity | Potency, µM (top dose mostly 115 µM), inactives show at the top dose activity change, negative = cytotoxicity, actives largely listed as inhibitors | HEK 293 viability, ATP luminescence (CellTiter-Glo), 48-72 h | 6.6% of 94,000 active | AID 1345083; further: on the % scale 0 is the no-effect control and ±100 the full control effect; nearly all actives have a fitted effect of over 60% in size
#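 HEK 293 cells seeded at 250 cells/well were exposed to compound for 48 or 72 hr at 37 degree Celsius. Viability taken as ATP content by CellTiter-Glo luminescence.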
# hNpr1 antagonist: antagonists of human natriuretic peptide receptor Npr1 | AID 1347048 | Potency, µM (series often up to 46.3 µM), without a hit: at the highest dose activity change, negative = inhibition, hits mostly inhibitors | HEK293 hNpr1 GloSensor cGMP, ANP-stimulated luminescence | 1.6% of 76,000 active | P16066; calls by dose curve; further: on the % scale 0 is the no-effect control and ±100 the full control effect; nearly all actives have a fitted effect of over 60% in size
#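 Compound pre-incubated 30 min at room temperature on GloSensor-loaded HEK293 cells stably carrying hNpr1 and the pGS-40F cGMP biosensor. Stimulation uses hNppA at 0.1 nM final; luminescence is taken at baseline and 20 min post-agonist.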
# FLuc inh-1: inhibitors of firefly (Photinus pyralis) luciferase | purified P. pyralis luciferase, luminescence, biochemical | Potency, µM (highest dose often 115 µM), hits mostly inhibitors | 2.5% of 76,000 active | AID 1347043; further: on the % scale 0 is the no-effect control and ±100 the full control effect; nearly all actives have a fitted effect of over 65% in size
#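 Luminescence read by CCD imaging after purified firefly luciferase (10nM final) was added to substrate buffer holding 10uM D-luciferin and 10uM ATP, pH 7.5, pre-dosed with compound.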
# FLuc SDR no ATP: stabilizes firefly luciferase without ATP; 7.8% of 1,300 active; Potency, µM (highest dose often 32.7 µM), for inactives: at the top dose activation (signal gain), actives largely listed as activators; Purified FLuc-C-HiBiT, Nano-Glo HiBiT luminescence, no ATP; shares compounds with FLuc inh-1; further: nearly all actives have a fitted effect of over 55% in size
# FLuc SDR ATP: firefly luciferase binding stabilization, ATP added. shares compounds with FLuc inh-1. 8.7% of 1,300 active. Potency, µM (highest dose often 32.7 µM), without a hit: at the top dose activation (gain of signal), actives largely listed as activators. purified FLuc-C-HiBiT + ATP, HiBiT complementation luminescence;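 further: signal reports ligand binding via conformational change of the enzyme rather than luciferase catalysis; % of control where 0% means no effect; nearly all actives have a fitted effect of over 55% in size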
# FLuc inh-2: inhibitors of firefly luciferase enzymatic activity; shares compounds with FLuc inh-1; purified FLuc-C-HiBiT enzyme, luciferin luminescence; Potency, µM (highest dose often 32.7 µM), for inactives: top-dose activity change, negative = inhibition, most hits filed as inhibitors; 42% of 1,300 active; further: on the % scale 0 is the no-effect control and ±100 the full control effect; nearly all actives have a fitted effect of over 70% in size
# * marks the source's active call; other numbers are inactive results; i = inactive; ? = inconclusive; nt = no result given; [ ] = another dose, or the depositor's remark. Unless noted, the call rests on the fitted dose curve; in most records, active means well fitted curve in the direction sought with a large enough effect; inconclusive means small, poorly fitted or top-dose-only effect, or another doubt; inactive means no such curve, though single readings can be large; an effect the other way counts as inactive or inconclusive. Potency means the concentration at half of the fitted maximal effect.
SMILES,NIH3T3 tox,HEK cytotox,hNpr1 antagonist,FLuc inh-1,FLuc SDR no ATP,FLuc SDR ATP,FLuc inh-2
CCOc1cccc2cc(-c3nc(-c4ccccc4C)no3)c(=O)oc12,nt,nt,nt,nt,?,?,?
Cc1cc2nc3n(c(=O)c2n1CC(=O)Nc1ccc2c(c1)OCCO2)CCCC3,-19%,2%,1%,i,nt,nt,nt
N#Cc1c(-n2ncnc2-c2ccc(Br)cc2)sc2c1CCCCC2,nt,nt,nt,nt,23%,21%,9.9µM*
CCOc1cccc(CN2CCOc3ccc(C(=O)NCc4ccccc4F)cc3C2)c1,?,?,-10%,i,nt,nt,nt
CCOC(=O)c1ccc(NC(=O)COc2ccc(-c3nnc4n3CCCC4)cc2)cc1,-11%,2%,-13%,i,nt,nt,nt
CN(C)C[C@@H]1CN(Cc2ccccc2)C[C@H]1NC(=O)C1CC1,-2%,i,nt,nt,nt,nt,nt
CC(C)c1nc(C2Cc3ccccc3N2C(=O)NC2CCCC2)no1 (stereo not drawn),?,?,?,7.9µM*,16%,15%,?
Cc1ccc(-n2ncc3c(N4CCCCCC4)ncnc32)cc1Cl,nt,nt,nt,nt,?,?,0.7µM*
COc1ccc(-c2nc(-c3ccccc3)nc3c2CN(C(=O)c2cccc(OC)c2)CC3)cc1,?,?,-3%,i,nt,nt,nt
COc1ccc(OCC(=O)Nc2cc(-c3nc4ccccc4s3)ccc2C)cc1,nt,nt,nt,nt,4%,4%,?
O=C(c1cccnc1)N1CCCN(CCn2nc3n(c2=O)CCCC3)CC1,-14%,1%,nt,nt,nt,nt,nt
Cc1ccc(-c2cc3c(=O)n(CCNC(=O)c4cccc(C#N)c4)ccn3n2)c(C)c1,35µM*,45µM*,?,2µM*,?,?,3.1µM*
CCCN(Cc1ccncc1)C(=O)c1cnc(-c2ccccn2)[nH]c1=O,?,?,2%,i,nt,nt,nt
Cc1nn(C)cc1CN1C[C@@H](COCC2CC2)[C@H](c2ccccn2)C1,-19%,-22%,-17%,i,nt,nt,nt
Cc1ncccc1C(=O)N1CC(Oc2ccc(-c3nc(-c4ccccc4)no3)cc2)C1,?,13µM*,?,1µM*,22%,?,6.2µM*
COc1ccc(NC(=O)c2cccc3c2CCN3C(=O)Nc2ccc(F)cc2)cc1,-12%,?,2%,?,nt,nt,nt
O=C1c2cnc(-c3ccccc3C(F)(F)F)nc2OCCN1Cc1ccccc1,-29%[138 µM],?,-1%[70.6 µM],i,nt,nt,nt
Cc1ccc(-c2cc3c(=O)n(CCNC(=O)c4ccco4)ccn3n2)c(C)c1,?,?,-12%,8.9µM*,22%,15%,?
c1ccc(-c2cn3c(n2)CO[C@@H](CNCc2cccs2)C3)cc1,-25%[138 µM],?,-20%[70.6 µM],5.6µM*,13%[49.3 µM],8%[49.3 µM],?
O=C1COc2ccc(-c3ccsc3)nc2CN1Cc1ccc(C(F)(F)F)cc1,?,?,-21%[70.6 µM],i,nt,nt,nt
O=C(Nc1ccc(F)cc1)c1cc2cccnn2n1,?,?,4%[70.6 µM],14µM*,25%[49.3 µM],19%[49.3 µM],?
COCCN1CCOc2nc(-c3cc(F)cc(OC)c3)ncc2C1=O,28µM*,-27%[172 µM],?,1.6µM*,?,?,11µM*
Cc1ccc(C(=O)N2CCOc3ccc(NC(=O)C4CC4)cc3C2)cn1,-16%,-16%,nt,nt,nt,nt,nt
Cc1c(NC(=O)c2cccc(Cl)c2Cl)cccc1-c1nc2ccccc2s1,nt,nt,nt,nt,17%,12%,-18%
CCN1C(=O)CCc2cc(NC(=O)c3ccc(C(C)C)cc3)ccc21,?,?,?,3.5µM*,25%,14%,?
SMILES,NIH3T3 tox,HEK cytotox,hNpr1 antagonist,FLuc inh-1,FLuc SDR no ATP,FLuc SDR ATP,FLuc inh-2
Cc1ccc(NC(=O)N2CCC(CCNC(=O)C3CCC3)CC2)cc1F,-24%,-12%,-23%,11µM*,?,?,?
CCn1cc(-c2ccc(Cl)cc2)cc1C(=O)N1CCN(c2ccccn2)CC1,?,?,?,i,nt,nt,nt
CCc1ccc(NC(=O)C2CCN(C(=O)c3ncn4c3COC(c3ccccc3)C4)CC2)cc1 (stereo not drawn),-27%,?,-17%,5µM*,13%,?,3.9µM*
Cn1nc(-c2ccc3c(c2)OCCO3)nc1N1CCCCC1,?,-4%,?,4µM*,?,?,9.9µM*
O=C1NCCCCCCN(C(=O)Nc2ccc3c(c2)OCCO3)[C@H]2CCC[C@@H]12,-17%,-9%,?,1.1µM*,?,?,3.5µM*
COc1ccc(F)c(CN2CCCN3CCC[C@H]3C2)c1Cl,?,?,-6%,i,nt,nt,nt
COc1ccc(CNC(=O)c2ccc3c(c2)N=C(C)c2c(C)ccc(C)c2S3)cc1,?,10µM*,-16%,i,13%,8%,2%
O=C(Nc1cccc(F)c1)C1CCN(C(=O)c2ncn3c2COC(c2ccccc2)C3)CC1 (stereo not drawn),-1%,6%,?,1µM*,10%,0.99µM*,0.88µM*
COc1ccc(NC(=O)C2CCN(C(=O)c3ncn4c3COC(c3ccccc3)C4)CC2)cc1Cl (stereo not drawn),1%,1%,?,1.3µM*,15%,0.62µM*,0.88µM*
COc1ccccc1-c1nc2cc(NC(=O)c3ccccc3Cl)ccc2o1,nt,nt,nt,nt,16%,13%,?
Cc1ccccc1CN1CC[C@H](c2nc3ccc(F)cc3[nH]2)C1,?,35µM*,?,14µM*,12%[49.3 µM],10%[49.3 µM],?
COc1cc(OC)cc(N2C(=O)[C@@H]3C[C@@H](NC(=O)c4ccc(SC)cc4OC)CCN3C2=O)c1,-33%,-8%,-5%,i,nt,nt,nt
Cc1cc(-c2nc3cc(F)ccc3s2)ccc1N,nt,nt,nt,nt,?,?,1.1µM*
CN(C)C(=O)c1ccc(-c2cccc(-c3ccn(CC4CC4)n3)c2)o1,?,?,?,7.1µM*,24%,?,7.9µM*
O=C(C1CCCN1C(=O)c1ccc(F)cc1)N1CCCC(c2nc3ncccc3[nH]2)C1 (stereo not drawn),-19%,-2%,nt,nt,nt,nt,nt
